Data taken from PubChem BioAssay AID588413 (Sanford-Burnham Center for Chemical Genomics, 2011).
The campaign covered roughly 340,000 compounds. About 2,500 (0.74%) were called active. The entries come from a sample that favours actives as a whole. Values without a mark were called inactive.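 Rule for the calls: active = inhibition above about 55% (limit read from the data); inactive = the rest.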

Test: Gli-Sufu pathway antagonists, primary screen, luciferase luminescence, Sufu-KO-LIGHT cells, uHTS (AID 588413);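 note: 0% = DMSO-treated cells and 100% = wells with medium but no cells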
Conditions: Sufu-KO-LIGHT fibroblasts, Gli luciferase reporter luminescence; at 5 µM; active compounds read high

Compound	inhibition
O=C(/C=C/c1ccc([N+](=O)[O-])o1)NNC(=O)c1ccc(F)cc1	67.6% (active)
COc1cccc(NC(=S)NC(=O)c2c(Cl)c(C)nn2C)c1	-24.8%
O=[N+]([O-])c1cc([N+](=O)[O-])c(Oc2cc(F)cc(F)c2F)cc1NN1CCCCC1	-2.49%
Cc1ccc2nc(-c3ccc(Br)cc3)cn2c1	20.9%
O=C(O)CCCCCCCCc1cn(CN2C(=O)c3ccccc3C2=O)nn1	-12.6%
C/C(CC(=O)N1CCN(C=O)CC1)=N\NC(=O)c1ccc(Br)cc1	3.23%
CC(C)Oc1ccc(C(=O)NC(C)(C)CO)cc1	-9.97%
O=C(CN(C(=O)c1csnn1)c1cccc(Cl)c1)NC1CCCC1	-16.6%
CCCCCCCCn1c2c(c(=N)c3c1CCC3)CCCC2	89.4% (active)
CC(=O)Nc1ccc(Nc2c([N+](=O)[O-])cc(S(C)(=O)=O)cc2[N+](=O)[O-])cc1	-0.18%
COCCN(Cc1ccccc1)C(=O)Cc1ccc(S(=O)(=O)N2CCOCC2)s1	4.55%
O=C(Cn1nnc(-c2ccccc2)n1)NC(=O)NC1CCCC1	0.46%
COc1ccc(Cc2nnc(SC)[nH]c2=O)cc1	-8.83%
COc1ccc(OC)c(Cc2cnc3nc(N)nc(N)c3c2C)c1	63.1% (active)
NC(=O)C1CCN(C(=O)c2cc(S(=O)(=O)N3CCN(c4ccccc4)CC3)ccc2Cl)CC1	3.01%
CCOC(=O)CNC(=O)N1c2ccccc2Sc2ccccc21	2.43%
Cc1nn(C)c(Cl)c1CN1CCC(n2nccc2NC(=O)C2CCCC2)CC1	61.7% (active)
O=c1ccc2c(-c3ccccc3S(=O)(=O)O)c3ccc(O)c(O)c3oc-2c1O	9.16%
Cc1ccc(SC(=O)COc2ccc(C)c(C)c2)cc1	-16.4%
CC(=O)c1cc(NC(=O)c2ccccc2)c(=O)oc1/C=C/N(C)C	8.24%
CCOC(=O)CN(C(=O)COc1nc(-c2ccccc2)cc(C)c1C#N)c1ccc(F)cc1	5.59%
CC(=O)Nc1ccc(S(=O)(=O)N(C)c2nc3ccccc3nc2Cl)cc1	1.9%
COc1ccc(OC)c(/C=N/NC(=O)c2ccc[n+](CC(=O)c3ccccc3)c2)c1	91.4% (active)
C=CC[C@H](CC(=O)OC(C)(C)C)C(=O)OC[C@H]1CCCN1C(=O)[C@H](CC=C)CC(=O)N(CCO)Cc1ccccc1	7.8%

Compound	inhibition
CCNC(=S)NNC(=O)c1ccc2ncccc2c1	-4.73%
O=C(NCCOCc1ccc(Cl)cc1)c1ncn[nH]1	84.5% (active)
CCOc1ccc2nc(N(CCCN(C)C)C(=O)c3ccc(C(=O)c4ccccc4)cc3)sc2c1	65.2% (active)
Cc1cccc2nc(CSc3nc4[nH]ncc4c(=O)n3-c3cccc(Cl)c3)cc(=O)n12	67.7% (active)
COc1ccc(CCNC(=O)CSc2nc3[nH]ncc3c(=O)n2-c2cccc(C(F)(F)F)c2)cc1OC	0.76%
COc1ccc(C2=Nn3c(nnc3-c3ccccc3OC)SC2)cc1OC1CCCC1	67.1% (active)
Cn1c(=O)[nH]c2c(c(C(=O)O)nn2C)c1=O	-2.41%
CCOc1ccccc1N1CN(Cc2ccccc2)CNC1=S	-9.38%
COC(=O)C1CC2=C(CC(C)(C)CC2=O)N(c2ccccc2)C1=O (centres undefined)	4.81%
CNC(=S)N1CCN(c2ccccn2)CC1	2.59%
O=C(Nc1cc2c3c(c1)C1CCCC1CN3CC1CCCC21)c1ccc([N+](=O)[O-])cc1 (centres undefined)	72.5% (active)
OCC1(Cc2ccccc2C(F)(F)F)CCN(Cc2cccc3cnccc23)CC1	25.5%
COCCCNC(=O)Cn1cc(C(=O)C2CC2)c2ccccc21	5.8%
CC(=O)OCCC(C)C	57.4% (active)
CCc1cccc2c3c([nH]c12)C(CC)(CC(=O)O)OCC3 (centres undefined)	-4.38%
Cc1ccc(NC(=O)[C@H](Cc2ccccc2)NC(=O)C2CCNCC2)cc1	2.89%
c1ccc(C(c2ccccc2)N2CCN(Cc3nnnn3C3CCCCC3)CC2)cc1	-7.75%
NC1=NC(=O)C(Cc2cccc(Cl)c2Cl)S1 (centres undefined)	-27.7%
C=CCC1(CC=C)CCCN1C(=O)c1cc(COc2ccc(-n3cncn3)cc2)on1	77.8% (active)
CC(C)OCC(O)CN1CCN(C(c2ccccc2)c2ccccc2)CC1 (centres undefined)	76.8% (active)
O=C(NCCCN1CCCC1=O)C(=O)NCC1OCCN1S(=O)(=O)c1ccc(Br)cc1 (centres undefined)	9.53%
CN(C)C(=O)COC(=O)c1cccc(S(=O)(=O)N2CC3(C)CC2CC(C)(C)C3)c1 (centres undefined)	0.32%
COc1cccc(NC(=O)COC(=O)CCOc2ccccc2OC)c1	-1.81%
CCn1cc(-c2cc(C(=O)O)on2)c(C)n1	-4.15%

Compound	inhibition
COc1ccc(F)cc1C(=O)C1CCCN(C(=O)CCc2ccccn2)C1 (centres undefined)	12.7%
COc1ccc(OC(C)C(=O)Nc2cccnc2)cc1 (centres undefined)	-1.18%
O=C(O)C1CC(=O)N(Cc2cccnc2)C1 (centres undefined)	-11.1%
CCCCC(=O)N1CC2(C)CN(C(=O)CCCC)CC(C)(C1)C2=O	-15.8%
COc1cccc(NC(=O)Cn2cnc3sc(C)c(S(=O)(=O)N4CCN(C)CC4)c3c2=O)c1	-2.51%
CCC1CCCCN1C(=S)NC(=O)c1ccco1 (centres undefined)	3.37%
CC(=O)c1cccc(CN2CCC(CO)(Cc3ccccc3)CC2)c1	30.4%
CC(C)c1ccc(C=NNc2ccc([N+](=O)[O-])cn2)cc1	-110%
COCOc1cc(O)c(C(=O)/C=C/c2ccc(OCOC)c(OCOC)c2)c(OCOC)c1	3.02%
C[C@]1(C(=O)NCCc2c[nH]c3ccccc23)C=C[C@@H](Cc2ccccc2)N1C(=O)c1ccccc1	6.62%
Cc1ccc(C)c(OCC(=O)NNC(=O)C2CCC2)c1	3%
CC(=O)Nc1ccccc1C(=O)C(=O)Nc1ccc(F)cc1	-24.7%
Cc1ccc(S(=O)(=O)N(C)C)cc1NC(=O)C1Cc2ccccc2CN1C(=O)c1ccco1 (centres undefined)	-7.42%
O=C1/C(=C\c2ccc([N+](=O)[O-])cc2)CS(=O)(=O)C/C1=C/c1ccc([N+](=O)[O-])cc1	65.4% (active)
O=c1c2ccccc2ncn1/N=C/c1ccccc1	20.9%
O=C(c1snnc1-c1ccccc1)N1CCOCC1	9.83%
C/C(=N\Nc1cccc(C(=O)O)c1)c1ccc2c(c1)Nc1ccccc1S2	-35.5%
CSc1ncccc1C(=O)Nc1ccc2c(c1)OCO2	-2.99%
CC(C)(C)c1cc(C(=O)NN)n(Cc2ccc(Cl)cc2Cl)n1	-3.86%
CCOC(=O)c1sc2nc(C)nc(Nc3ccc(OC)c(OC)c3)c2c1C	12.9%
CCOC(=O)C1CN(S(=O)(=O)c2ccc(OC)cc2)c2cc(Cl)ccc2O1 (centres undefined)	21.4%
O=C(NC(Nc1nc2ccc([N+](=O)[O-])cc2s1)(C(F)(F)F)C(F)(F)F)c1ccccc1	87.4% (active)
O=C(c1ccccc1)c1ccc2nc(N3CCCCC3)c3nncn3c2c1	6.66%
O=C1/C(=C/c2ccc(F)cc2)SC(=S)N1NS(=O)(=O)c1ccccc1	59.1% (active)

Compound	inhibition
COc1ccc(OC)c(C2C3=C(N=c4s/c(=C\c5cccc(O)c5)c(=O)n42)c2ccccc2CC3)c1 (centres undefined)	-4.15%
CCn1nc(C(=O)Nc2ccc(N3CCOCC3)cc2)c2ccccc2c1=O	6.24%
COc1cc(C(=O)OC(C)C(=O)NCC2CCCCC2)cc(NC(=O)c2ccco2)c1OC (centres undefined)	61.1% (active)
COc1cccc(/C=N/NC(=O)CNC(=O)c2ccc(S(=O)(=O)N3CCOCC3)cc2)c1OC	3.3%
COc1ccc(N2CCN(C(=O)C3CCN(S(=O)(=O)c4ccc(C)cc4)CC3)CC2)cc1	18.7%
Cc1nn(C)c(C)c1S(=O)(=O)N1CCC(CO)(Cc2ccc(Cl)cc2)CC1	8.21%
COc1ccc(Cn2c(-c3ccc(Cl)cc3)c[n+]3ccccc23)cc1	66.8% (active)
CC1CCCN(CC(O)COCc2ccccc2)C1 (centres undefined)	12.2%
Cc1ccc(CNC(=O)CCN2C(=O)[C@@H]3Cc4ccccc4CN3C2=O)cc1	-9.51%
O=C(NCC(=O)N1CCCCCCC1)c1ccccc1Cl	-20.5%
CN1CCN(C(=O)/C(=C\c2ccc3c(c2)OCO3)NC(=O)c2cccs2)CC1	-0.95%
Cc1ccc(C(CNC(=O)Nc2cccc(C)c2)N2CCN(C)CC2)cc1 (centres undefined)	44.3%
COc1ccc(N2C(=O)/C(=C\c3ccco3)N=C2SCC(N)=O)cc1Cl	5.71%
CC[C@H]1CN2CCc3cc(OC)c(OC)cc3[C@@H]2C[C@@H]1C[C@H]1NCCc2cc(OC)c(OC)cc21	71.3% (active)
O=C(NCCC1CCCCN1S(=O)(=O)c1cccs1)C(=O)Nc1ccc(F)cc1F (centres undefined)	15.3%
Cc1cc([N+](=O)[O-])ccc1NCc1cccc([N+](=O)[O-])c1	8.75%
COc1ccccc1N1CCN(C(=O)c2c(-c3c(Cl)cccc3Cl)noc2C)CC1	-1.94%
NC(=O)NC(CC(=O)NNC(=O)c1ccccn1)c1ccc(Cl)cc1 (centres undefined)	5.55%
Cc1ccc(-c2ccc(=O)n(CC(=O)NCCCN3CCCCC3)n2)cc1	5.01%
CO/N=C/c1cn(-c2ccc(Cl)cc2)nn1	-5.6%
CCCN(c1ccc(C)cc1)c1nc(=O)c2cccnc2s1	11.6%
COc1ccc(C(=O)Nc2cccc(/C=C(/CCC(=O)O)c3nc4ccccc4s3)c2)cc1	-20.1%
